Records with an inconclusive call do not appear. A structure can be active in one record and inactive in another. Calls of active or inactive are those of the source. Rule for the calls, unless noted: active = hit-call score of the fitted dose curve at least 0.9, where 1 is the maximum; inconclusive = response in the unintended direction; inactive = score below 0.9.

System in one experiment: not listed separately
Nature of the experiment: CCTE_Deisenroth_5AR_NBTE_donor: CCTE's 5alpha-reductase NanoBRET Target Engagement Assay […], Deisenroth Lab (AID 2284319; active = hit-call score of the fitted dose curve at least 0.9, where 1 is the maximum; inactive = score below 0.9). To be noted: actives raise or lower the signal. An outline of the steps:
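HEK293T cells transiently expressing SRD5A2-NanoLuc, exposed 5 h to chemicals (8 points, 10 nM - 29.9 uM), with testosterone tracer for the final 2 h. Donor luminescence at 460 nm read after Nano-Glo substrate plus extracellular NanoLuc inhibitor; bidirectional fit versus DMSO.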
In general terms: In BRET a luciferase serves as donor, and the signal depends on an acceptor being close.
`CCC(C)(NC(=O)c1cc(Cl)c(C)c(Cl)c1)C(=O)CCl` (stereo not drawn): the compound was classed as inactive.

`CC1(c2ccc(Oc3ccccc3)cc2)OC(=O)N(Nc2ccccc2)C1=O` (stereo not drawn): the call was inactive.

With `CCCN(CCC)c1c([N+](=O)[O-])cc(C(F)(F)F)cc1[N+](=O)[O-]`, the call was inactive.

As for `ClC1C(Cl)C(Cl)C(Cl)C(Cl)C1Cl` (stereo not drawn), the compound was classed as inactive.

On to `O=[N+]([O-])/N=C1\NCCN1Cc1ccc(Cl)nc1`, for which the compound was called inactive.

On to `O=S1OCC2C(CO1)C1(Cl)C(Cl)=C(Cl)C2(Cl)C1(Cl)Cl` (stereo not drawn), for which the compound was called inactive.

For the compound `CCCN(CCOc1c(Cl)cc(Cl)cc1Cl)C(=O)n1ccnc1`, the result was inactive.

As to `CCC(C)Nc1c([N+](=O)[O-])cc(C(C)(C)C)cc1[N+](=O)[O-]` (stereo not drawn), the outcome was inactive.

For `O=C1c2ccccc2C(=O)N1SC(Cl)(Cl)Cl`, the outcome was inactive.

System in a further experiment: not listed separately
Nature of the experiment: CCTE_Deisenroth_5AR_NBTE_acceptor: CCTE's 5alpha-reductase NanoBRET Target Engagement Assay - Autofluorescence Screen, Deisenroth Lab (AID 2284321; active = hit-call score of the fitted dose curve at least 0.9, where 1 is the maximum; inactive = score below 0.9;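 note: compound fluorescence in the acceptor channel under 460 nm excitation flags autofluorescence artifacts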). To be noted: actives raise or lower the signal. The procedure:
CCTE_Deisenroth_5AR NBTE (5alpha-reductase NanoBRET Target Engagement Assay) is a cell-based, single-readout assay that uses HEK293T, a human kidney cell line, with measurements taken at 5 hours after chemical dosing in a 384 well plate. This assay includes a primary and secondary screen as well as an autofluorscence screen.CCTE_Deisenroth_5AR NBTE_acceptor is one of four assay components measured from the CCTE_Deisenroth_5AR NBTE assay. It is designed to make measurements of resonant fluorescence generated by bioluminescent energy transfer to a target fluorophore, as detected by fluorescence intensity emission signals using spectrometry technology.Data from the assay component CCTE_Deisenroth_5AR NBTE_acceptor was analyzed into 1 assay endpoint. This assay endpoint, CCTE_Deisenroth_5AR NBTE_acceptor, was analyzed with bidirectional fitting relative to DMSO as the negative control and baseline of activity. Using a type of inducible reporter, gain or loss-of-signal activity can be used to understand changes in the acceptor fluorescence as related to 5alpha-reductase catalytic function. Furthermore, this assay endpoint can be referred to as a secondary readout, because this assay has produced multiple assay endpoints where this one serves an artifact detection function.
Chemicals from the blinded ToxCast library were diluted 1000-fold in DMSO to an assumed nominal concentration of 100 uM. Samples were scanned in three independent runs (n=3) on a multi-mode plate reader at a fixed excitation wavelength of 460 nm with emission filter set at […]. For reference, tracer was included at DMSO-solubilized concentrations of 100 uM (the top tested concentration for each test chemical) and 600 nM (the final working concentration of the tracer probe).
Turning to `CCC(C)(NC(=O)c1cc(Cl)c(C)c(Cl)c1)C(=O)CCl` (stereo not drawn), the compound was called inactive.

In the case of `CC1(c2ccc(Oc3ccccc3)cc2)OC(=O)N(Nc2ccccc2)C1=O` (stereo not drawn), the compound was classed as inactive.

On to `CCCN(CCC)c1c([N+](=O)[O-])cc(C(F)(F)F)cc1[N+](=O)[O-]`, for which the call was inactive.

`ClC1C(Cl)C(Cl)C(Cl)C(Cl)C1Cl` (stereo not drawn): the compound was called inactive.

Turning to `O=[N+]([O-])/N=C1\NCCN1Cc1ccc(Cl)nc1`, the call was inactive.

`O=S1OCC2C(CO1)C1(Cl)C(Cl)=C(Cl)C2(Cl)C1(Cl)Cl` (stereo not drawn): the compound was called inactive.

As for `CCCN(CCOc1c(Cl)cc(Cl)cc1Cl)C(=O)n1ccnc1`, the compound was classed as inactive.

As for `CCC(C)Nc1c([N+](=O)[O-])cc(C(C)(C)C)cc1[N+](=O)[O-]` (stereo not drawn), the compound was called inactive.

Take `O=C1c2ccccc2C(=O)N1SC(Cl)(Cl)Cl`: the compound was classed as inactive.

The test system of the next experiment is SRD5A2 (gene 6716). The experiment can be described thus: CCTE_Deisenroth_5AR_NBTE_ratio: CCTE's 5alpha-reductase NanoBRET Target Engagement Assay - Ratio, Deisenroth Lab (AID 2284322; active = hit-call score of the fitted dose curve at least 0.9, where 1 is the maximum; inactive = score below 0.9). To be noted: actives raise or lower the signal. The method, boiled down:
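SRD5A2-NanoLuc HEK293T; cmpd 10 nM-29.9 uM, 3 h preinc + testosterone tracer 2 h; NanoBRET ratio 650/460; bidirectional fit vs DMSO.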
As for `CCC(C)(NC(=O)c1cc(Cl)c(C)c(Cl)c1)C(=O)CCl` (stereo not drawn), the result was inactive.

For `CC1(c2ccc(Oc3ccccc3)cc2)OC(=O)N(Nc2ccccc2)C1=O` (stereo not drawn), the AC50 (usually the midpoint of the concentration-response curve, whichever way the signal moves) was 9.91 µM (active).

Take `CCCN(CCC)c1c([N+](=O)[O-])cc(C(F)(F)F)cc1[N+](=O)[O-]`: the result was inactive.

On to `ClC1C(Cl)C(Cl)C(Cl)C(Cl)C1Cl` (stereo not drawn), for which the outcome was inactive.

As for `O=[N+]([O-])/N=C1\NCCN1Cc1ccc(Cl)nc1`, the result was inactive.

In the case of `O=S1OCC2C(CO1)C1(Cl)C(Cl)=C(Cl)C2(Cl)C1(Cl)Cl` (stereo not drawn), the result was inactive.

For the compound `CCCN(CCOc1c(Cl)cc(Cl)cc1Cl)C(=O)n1ccnc1`, the result was inactive.

`CCC(C)Nc1c([N+](=O)[O-])cc(C(C)(C)C)cc1[N+](=O)[O-]` (stereo not drawn): the outcome was inactive.

Take `O=C1c2ccccc2C(=O)N1SC(Cl)(Cl)Cl`: the result was inactive.

System in the next experiment: not listed separately
Nature of the experiment: TAMU_PeakParms_SingleDonor1434_Asystole: Texas A&M University (TAMU) 1.5-hr Human Induced Pluripotent Stem Cell (iPSC)-derived Cardiomyocytes Calcium (Ca+2) Flux Assay for Cardiotoxicity: Asystole (quiescence of beating) (AID 2284328).
Conditions: not given
An outline of the steps:
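Donor 1434 iPSC-cardiomyocytes exposed 90 min at 37C, 5% CO2, to 0.2, 1, 10 and 100 uM in 0.5% DMSO. Ca2+ dye fluorescence gave average peak frequency; POD is EC95, a 95% beat-rate drop versus controls.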
Regarding `CN1CSC(=S)N(C)C1`, the result was inactive.

With `CCOCN(C(=O)CCl)c1c(C)cccc1CC`, the result was inactive.

As for `ClC1C(Cl)C(Cl)C(Cl)C(Cl)C1Cl` (stereo not drawn), the outcome was inactive.

With `O=S1OCC2C(CO1)C1(Cl)C(Cl)=C(Cl)C2(Cl)C1(Cl)Cl` (stereo not drawn), the outcome was inactive.

System in another experiment: not listed separately
Nature of the experiment: IUF_NPC1_cytotoxicity_72hr: Cytotoxicity Assessment at 72 hours in the Leibniz Research Institute for Environmental Medicine (IUF) Neural Progenitor Cell Proliferation Assay (NPC1) (AID 2284332).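 Note: rising LDH signal means more cytotoxicity.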
Conditions: not given
An outline of the steps:
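Readout is fluorescence from LDH-dependent resazurin conversion, sampled from culture medium after compound contact lasting 72 h. Each well holds one 0.25-0.35 mm human progenitor sphere kept at 37C, 5% CO2 with EGF and FGF.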
Take `O=C(O)COc1ccc(Cl)cc1Cl`: the compound was called inactive.

`CNC(=O)CSP(=S)(OC)OC`: the result was inactive.

In the case of `CC1(C)C(C=C(Cl)Cl)C1C(=O)OC(C#N)c1ccc(F)c(Oc2ccccc2)c1` (stereo not drawn), the outcome was inactive.

`O=C(O)C(F)(F)C(F)(F)C(F)(F)C(F)(F)C(F)(F)C(F)(F)C(F)(F)F`: the call was inactive.

`CCC(C)(C)C(=O)OC1=C(c2ccc(Cl)cc2Cl)C(=O)OC12CCCCC2`: the call was inactive.

For `COP(=O)(OC)OC=C(Cl)Cl`, the compound was classed as inactive.

In the case of `CC1(c2ccc(Oc3ccccc3)cc2)OC(=O)N(Nc2ccccc2)C1=O` (stereo not drawn), the result was inactive.

As for `CC(C)N(C(=O)COc1nnc(C(F)(F)F)s1)c1ccc(F)cc1`, the compound was classed as inactive.

With `COP(=S)(OC)Oc1ccc([N+](=O)[O-])cc1`, the compound was called inactive.

Turning to `O=S(=O)(O)C(F)(F)C(F)(F)C(F)(F)C(F)(F)C(F)(F)C(F)(F)C(F)(F)C(F)(F)F`, the AC50 was 3.31 µM (active) and the result was inactive.

Take `CC[C@H](C)[C@H]1O[C@]2(C=C[C@@H]1C)C[C@@H]1C[C@@H](C/C=C(\C)[C@@H](O[C@H]3C[C@H](OC)[C@@H](O[C@H]4C[C@H](OC)[C@@H](O)[C@H](C)O4)[C@H](C)O3)[C@@H](C)/C=C/C=C3\CO[C@@H]4[C@H](O)C(C)=C[C@@H](C(=O)O1)[C@]34O)O2` (tested in a mixture with another compound): the call was inactive.

For `O=[N+]([O-])/N=C1\NCCN1Cc1ccc(Cl)nc1`, the compound was classed as inactive.

On to `O=S1OCC2C(CO1)C1(Cl)C(Cl)=C(Cl)C2(Cl)C1(Cl)Cl` (stereo not drawn), for which the compound was classed as inactive.

System in the next experiment: not listed separately
The experiment can be described thus: CCTE_Mundy_HCI_iCellGluta_NOG_NeuronCount: CCTE's Neurite Outgrowth Assay in iCellGluta cells for Neuron Count, Mundy Lab (AID 2284340).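 Note: cells fixed about 48 h after compound addition.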
Conditions: not given
The method, boiled down:
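Neuron count read by automated high-content imaging of Hoechst 33342 and betaIII-tubulin/Alexa Fluor-488 labelling in human iPSC glutamatergic neurons. Activity fitted relative to DMSO.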
With `CNC(=O)CSP(=S)(OC)OC`, the compound was called inactive.

For `CC1(C)C(C=C(Cl)Cl)C1C(=O)OC(C#N)c1ccc(F)c(Oc2ccccc2)c1` (stereo not drawn), the AC50 is 49.9 µM (active) and the call was inactive.

As to `O=C(O)C(F)(F)C(F)(F)C(F)(F)C(F)(F)C(F)(F)C(F)(F)C(F)(F)F`, the outcome was inactive.

As to `CCC(C)(C)C(=O)OC1=C(c2ccc(Cl)cc2Cl)C(=O)OC12CCCCC2`, the outcome was inactive.

With `COP(=O)(OC)OC=C(Cl)Cl`, the compound was classed as inactive.

For `CC1(c2ccc(Oc3ccccc3)cc2)OC(=O)N(Nc2ccccc2)C1=O` (stereo not drawn), the AC50 was 50 µM (active).

Turning to `CC(C)N(C(=O)COc1nnc(C(F)(F)F)s1)c1ccc(F)cc1`, the compound was called inactive.

For the compound `COP(=S)(OC)Oc1ccc([N+](=O)[O-])cc1`, the result was inactive.

As for `O=S(=O)(O)C(F)(F)C(F)(F)C(F)(F)C(F)(F)C(F)(F)C(F)(F)C(F)(F)C(F)(F)F`, the call was inactive.

`CC[C@H](C)[C@H]1O[C@]2(C=C[C@@H]1C)C[C@@H]1C[C@@H](C/C=C(\C)[C@@H](O[C@H]3C[C@H](OC)[C@@H](O[C@H]4C[C@H](OC)[C@@H](O)[C@H](C)O4)[C@H](C)O3)[C@@H](C)/C=C/C=C3\CO[C@@H]4[C@H](O)C(C)=C[C@@H](C(=O)O1)[C@]34O)O2` (tested in a mixture with another compound): the AC50 was 3.77 µM (active).

For the compound `O=[N+]([O-])/N=C1\NCCN1Cc1ccc(Cl)nc1`, the compound was called inactive.

As to `O=S1OCC2C(CO1)C1(Cl)C(Cl)=C(Cl)C2(Cl)C1(Cl)Cl` (stereo not drawn), the AC50 was 13.8 µM (active).

The values above are taken from PubChem BioAssay (EPA / NIEHS).
